Assay outcomes from PubChem BioAssay.
FBPA Giardia inh = inhibitors of Giardia lamblia fructose-1,6-bisphosphate aldolase; A8B2U2; purified Giardia FBPA; Potency, µM (series often up to 59.6 µM), for inactives: at the highest dose activity, negative = inhibition, usual class: inhibitors; hit rate 0.71% among 290,000; also: % is scaled to controls: 0 for no effect and ±100 for the full control effect; nearly all actives have a fitted effect of over 55% in size
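40 nM FBPA preincubated 10 min at RT with compound (up to 57.5 uM final), then substrate plus GAPDH/TPI/NAD/arsenate coupling and diaphorase/resazurin added. Fluorescence read after 20 min at RT, 525/598 nm.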
TbPYK inhibitor = T. brucei pyruvate kinase inhibition | Q57TT1 | TbPYK enzyme, Kinase-Glo Plus ATP luminescence, 45 min | Potency, µM (highest dose often 76.8 µM), for inactives: at the top dose activity, negative = inhibition, most hits filed as inhibitors | hit rate 0.12% among 410,000 | AID 624173; also: % is scaled to controls: 0 for no effect and ±100 for the full control effect; nearly all actives have a fitted effect of over 50% in size
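Quantitative HTS: titrated library compounds versus trypanosomal pyruvate kinase in TEA buffer (pH 7.2) containing KCl, MgCl2, BSA and Tween-20. Reactions were initiated with ADP, 130 uM final. Kinase-Glo Plus luminescence was read after 45 min at RT.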
LmPK inhibitor = inhibitors of Leishmania mexicana pyruvate kinase | hit rate 0.37% among 290,000 | Potency, µM (series often up to 57.5 µM), for the others: at the top dose activity change, negative = inhibition, usual class: inhibitors | purified LmPK, Kinase-Glo ATP luminescence, 1 h | Q27686; also: % is scaled to controls: 0 for no effect and ±100 for the full control effect
Target sequence (Q27686 whole entry, looked up): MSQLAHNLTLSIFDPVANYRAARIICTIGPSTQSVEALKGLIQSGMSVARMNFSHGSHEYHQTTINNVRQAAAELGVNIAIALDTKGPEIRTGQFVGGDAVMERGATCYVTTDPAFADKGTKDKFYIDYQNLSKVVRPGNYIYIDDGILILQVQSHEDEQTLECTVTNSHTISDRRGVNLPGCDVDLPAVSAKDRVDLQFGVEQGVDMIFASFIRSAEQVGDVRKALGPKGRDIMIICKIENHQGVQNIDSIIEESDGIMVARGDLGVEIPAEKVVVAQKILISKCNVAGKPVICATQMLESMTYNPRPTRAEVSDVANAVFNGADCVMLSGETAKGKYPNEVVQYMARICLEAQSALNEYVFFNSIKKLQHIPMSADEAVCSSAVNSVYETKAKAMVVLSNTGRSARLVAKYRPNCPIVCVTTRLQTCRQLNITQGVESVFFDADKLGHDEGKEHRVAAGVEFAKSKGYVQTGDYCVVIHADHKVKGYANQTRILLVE
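0.1 nM LmPK, 0.5 mM PEP, 0.1 mM ADP; 50 mM imidazole pH 7.2, 7 mM MgCl2, 50 mM KCl; 1 h RT. Kinase-Glo luminescence readout, normalized to no-enzyme (full inhibition) and uninhibited wells.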
Sm TGR inh = blocks Schistosoma mansoni thioredoxin glutathione reductase. Q962Y6. Potency, µM (highest dose often 114 µM), without a hit: at the highest dose activity change, negative = inhibition, hits mostly inhibitors. purified TGR, DTNB reduction, TNB absorbance 405 nm. hit rate 3% among 360,000; also: % is scaled to controls: 0 for no effect and ±100 for the full control effect; nearly all actives have a fitted effect of over 60% in size
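First, TGR (20 nM dispensed) and NADPH were mixed with compound. Second, a 15 min room-temperature incubation followed. Third, further NADPH and then DTNB were added to start the reaction. Finally, TNB absorbance was monitored kinetically.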
RE007 growth inh = less growth of the S. pombe RE007 Vpr strain; Potency, µM (top dose mostly 92.2 µM), without a hit: top-dose activity change, negative = less growth, hits mostly inhibitors; S. pombe RE007 Vpr strain, BacTiter-Glo ATP luminescence, 24 h; hit rate 0.21% among 360,000; AID 651644; active = well fitted falling curve with a large enough effect; inconclusive = small, poorly fitted or top-dose-only effect; inactive = no such curve, though single readings can be large or run the other way; also: % is scaled to controls: 0 for no effect and ±100 for the full control effect; nearly all actives have a fitted effect of over 50% in size
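Fission yeast RE007 carrying one integrated HIV-1 vpr copy, seeded at OD 0.01 in PMG+AL medium with 23 nL pinned compound. Grown 24 h at 30 degrees; viability read by BacTiter-Glo luminescence after 5 min.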
NS1 inh = influenza NS1 inhibition | Potency, µM (highest dose often 46.1 µM), for inactives: top-dose activity, positive = more growth | hit rate 0.4% among 270,000; calls by dose curve; also: actives are rising curves; nearly all actives have a fitted effect of over 50% in size
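S. cerevisiae expressing influenza A NS1, grown in glucose, washed, then diluted 1:100 into pH 6.0 -URA galactose medium with 23 nl compound. Growth recovery read as OD600; NS1-free strain serves as control.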
Numbers without * were called inactive; [ ] = dose if it differs, or a comment. A selection: hits, their analogues and other compounds. The true share with any hit is near 3.5%. Unless noted, calls follow the shape of the dose curve; as a rule, active = well fitted curve in the direction sought with a large enough effect; inconclusive = small, poorly fitted or top-dose-only effect, or another doubt; inactive = no such curve, though single readings can be large; an effect the other way counts as inactive or inconclusive. Potency is read from the fitted curve at half-maximal effect.

What do the screens show for `Cc1nc2ccc(NC(=O)c3ccc(Cl)c([N+](=O)[O-])c3)cc2s1`?
FBPA Giardia inh: 2%; TbPYK inhibitor: 11%; LmPK inhibitor: 0%; Sm TGR inh: -10%; RE007 growth inh: -4%; NS1 inh: -2%

What do the screens show for `O=[N+]([O-])c1cc([As](=O)(O)O)ccc1O`?
FBPA Giardia inh: -26%; TbPYK inhibitor: 4%; Sm TGR inh: 32µM*; RE007 growth inh: -2%[18.4 µM]

What do the screens show for `C=CCN1C(C(=O)c2ccccc2)=C(OC(=O)COc2ccccc2)c2ccccc2S1(=O)=O`?
FBPA Giardia inh: -4%; TbPYK inhibitor: -9%; LmPK inhibitor: 0%; Sm TGR inh: 11µM*; RE007 growth inh: inconclusive; NS1 inh: -47%

What do the screens show for `Clc1ccc2nc(-c3ccc(Br)o3)c(Nc3ccc4c(c3)OCCO4)n2c1`?
TbPYK inhibitor: 1%; Sm TGR inh: -18%

How did Oc1ccc2c3c1O[C@H]1c4[nH]c5ccccc5c4C[C@@]4(O)[C@@H](C2)N(CC2CC2)CC[C@]314 do in these assays?
TbPYK inhibitor: -1%; Sm TGR inh: 45µM*; RE007 growth inh: -11%[18.4 µM]

How did O=[N+]([O-])c1ccc(SNc2ccccc2)c([N+](=O)[O-])c1 do in these assays?
TbPYK inhibitor: -3%; RE007 growth inh: -11%

Results for C=CCn1c(SCC(N)=O)nc2scc(-c3ccc(C)o3)c2c1=O ?
FBPA Giardia inh: -3%; TbPYK inhibitor: -12%; LmPK inhibitor: -16%; Sm TGR inh: 18µM*; RE007 growth inh: 9%; NS1 inh: 2%

What do the screens show for `COC(=O)c1nonc1NCn1nnc2ccccc21`?
FBPA Giardia inh: 9%; TbPYK inhibitor: 4%; LmPK inhibitor: 1%; Sm TGR inh: inconclusive; RE007 growth inh: 12%; NS1 inh: inconclusive

Results for C(=C\c1nc2ccccc2[nH]1)/c1ccccc1 ?
FBPA Giardia inh: -22%; TbPYK inhibitor: inconclusive; LmPK inhibitor: 8.9µM*; Sm TGR inh: 9%; RE007 growth inh: 32µM*; NS1 inh: -109%

How did Fc1ccc(-n2c(-c3cc(C4CC4)[nH]n3)n[nH]c2=S)cc1Cl do in these assays?
FBPA Giardia inh: -18%; TbPYK inhibitor: inconclusive; LmPK inhibitor: 11µM*; Sm TGR inh: 0%; RE007 growth inh: -7%; NS1 inh: -11%

What do the screens show for `COC(=O)C(C(C)=O)C1=C/C(=N\S(=O)(=O)c2ccc(C)cc2)c2ccccc2C1=O` (stereo not given)?
FBPA Giardia inh: 13µM*; TbPYK inhibitor: -24%; LmPK inhibitor: inconclusive; Sm TGR inh: 28µM*; RE007 growth inh: -10%; NS1 inh: -5%

How did CCn1ccc2cc(S(=O)(=O)N3CCCN(C(=O)Nc4cccc(Cl)c4)CC3)ccc21 do in these assays?
TbPYK inhibitor: -3%; Sm TGR inh: 2%

What do the screens show for `COc1ccc(CNC(=O)Cn2nc(N3CCN(c4ccccc4)CC3)ccc2=O)c(OC)c1`?
TbPYK inhibitor: 6%; Sm TGR inh: 3%

What do the screens show for `CN1c2ccccc2N(C)C1c1ccc2c(c1)OCO2`?
FBPA Giardia inh: -3%; TbPYK inhibitor: -9%; LmPK inhibitor: -2%; Sm TGR inh: -2%; RE007 growth inh: -11%; NS1 inh: -1%

What do the screens show for `O=C(Nc1ccc2c(c1)OCCO2)c1coc2ccccc2c1=O`?
FBPA Giardia inh: -10%; TbPYK inhibitor: inconclusive; LmPK inhibitor: 7.9µM*; Sm TGR inh: -1%; RE007 growth inh: -11%; NS1 inh: -1%

What do the screens show for `CC(C)NS(=O)(=O)c1ccc(CCC(=O)NCc2ccccn2)cc1`?
FBPA Giardia inh: -1%; TbPYK inhibitor: 1%; LmPK inhibitor: -1%; Sm TGR inh: 100µM*; RE007 growth inh: -4%; NS1 inh: 14%

Results for Cc1ccc(-c2cccc(CN3CCN(C(C)C)C(CCO)C3)c2)o1 (stereo not given) ?
FBPA Giardia inh: 0%; TbPYK inhibitor: 9%; LmPK inhibitor: -3%; Sm TGR inh: 35µM*; RE007 growth inh: -10%; NS1 inh: 1%

Results for Cc1cc2oc(=O)cc(Cn3ncc(Cl)c(Cl)c3=O)c2cc1Cl ?
FBPA Giardia inh: 3%; TbPYK inhibitor: -3%; LmPK inhibitor: 4%; Sm TGR inh: 3.5µM*; RE007 growth inh: inconclusive; NS1 inh: -2%

Results for CCN(CC)c1ccc(-c2sc(Nc3ccccc3)n[n+]2-c2ccc(F)cc2)cc1 ?
FBPA Giardia inh: 2%; TbPYK inhibitor: -9%; LmPK inhibitor: -10%; Sm TGR inh: -2%; RE007 growth inh: -7%; NS1 inh: 1%

Results for CCSc1ncc(Cl)c(C(=O)Nc2ccc(S(=O)(=O)N(C)c3ccccc3)cc2)n1 ?
TbPYK inhibitor: 1%; Sm TGR inh: 13%

How did O=C(Nc1ncc2c(n1)CC(c1ccco1)CC2=O)c1ccccc1 (stereo not given) do in these assays?
FBPA Giardia inh: -1%; TbPYK inhibitor: 4%; LmPK inhibitor: -3%; Sm TGR inh: -33%; RE007 growth inh: 0%; NS1 inh: 3%

Results for CCn1c(=O)cc(SCC(=O)NCCc2ccc(OC)cc2OC)c2ccccc21 ?
TbPYK inhibitor: -8%; Sm TGR inh: 7%

What do the screens show for `CCN1CCOC(=O)C1CC(=O)Nc1cc(C)cc(C)c1` (stereo not given)?
TbPYK inhibitor: -5%; Sm TGR inh: 18µM*

Results for N#Cc1cccc(NC(=S)Nc2ccccc2)c1 ?
FBPA Giardia inh: -27%; TbPYK inhibitor: -5%; LmPK inhibitor: 1%; Sm TGR inh: 50µM*; RE007 growth inh: -4%; NS1 inh: 0%

Results for N/C(=N\N=C\c1ccc(Br)o1)c1nonc1N ?
FBPA Giardia inh: 1%; TbPYK inhibitor: -1%; LmPK inhibitor: -21%; Sm TGR inh: 40µM*; RE007 growth inh: -6%; NS1 inh: -7%

How did CC1(C)Cc2c(c(-c3ccco3)nc3sc4c(NCCO)ncnc4c23)CO1 do in these assays?
FBPA Giardia inh: -1%; TbPYK inhibitor: 0%; LmPK inhibitor: 10%[11.5 µM]; Sm TGR inh: 14µM*; RE007 growth inh: 12%
